From PubChem BioAssay (Tox21)
Results filed as inconclusive are left out. Calls of active or inactive are those of the source. Unless noted, the call rests on the fitted dose curve.

Key:
[1] = qHTS assay to identify small molecule antagonists of the peroxisome proliferator-activated receptor delta (PPARd) signaling pathway - cell viability counter screen (AID 743213; active means well fitted curve in the direction sought with a large enough effect in the repeat runs; an effect the other way counts as inactive or inconclusive; further: nearly all actives have a fitted effect of over 50% in size)
Outline: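 In this counter screen, HEK293H cells carrying a UAS-beta-lactamase reporter are co-treated with test compounds and 300 nM L165041 (final) for 17 h at 37 C; cell viability is quantified by CellTiter-Glo luminescence.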

[2] = qHTS assay to identify small molecule agonists of the farnesoid-X-receptor (FXR) signaling pathway - cell viability counter screen (AID 743218; active means well fitted curve in the direction sought with a large enough effect in the repeat runs; an effect the other way counts as inactive or inconclusive; further: nearly all actives have a fitted effect of over 45% in size)
Outline: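 After 16 h at 37 C with test compounds, FXR-bla HEK 293T cells were given LiveBLAzer B/G substrate for 2 h at RT and then CellTiter-Glo; luminescence was taken after 30 min.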

[3] = qHTS assay to identify small molecule antagonists of the farnesoid-X-receptor (FXR) signaling pathway - cell viability counter screen (AID 743221; active means well fitted cell-killing curve with a large enough effect in the repeat runs, not every such curve was filed as active; further: nearly all actives have a fitted effect of over 50% in size)
Outline: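 Luminescence from CellTiter-Glo measures cytotoxicity in GeneBLAzer FXR-UAS-bla HEK 293T cells. Cells were exposed to compounds with 50 uM chenodeoxycholic acid (final) for 16 h at 37 C, in wells also used for the reporter readout.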

[4] = molecular target: Vitamin D3 receptor (Homo sapiens) (UniProt P11473); assay: qHTS assay to identify small molecule agonists of the vitamin D receptor (VDR) signaling pathway (AID 743222)
Outline: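 VDR-bla cells were seeded, left 4 h, treated with compounds in DMSO for 16 h, incubated 2 h at RT with B/G FRET substrate, and read for fluorescence.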

[5] = qHTS assay to identify small molecule agonists of the vitamin D receptor (VDR) signaling pathway - cell viability counter screen (AID 743224; active means well fitted curve in the direction sought with a large enough effect in the repeat runs; an effect the other way counts as inactive or inconclusive; further: series mostly up to about 63 µM; nearly all actives have a fitted effect of over 50% in size)
Outline: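 Here cell health was gauged by luminescent ATP detection (CellTiter-Glo, 30 min RT) in VDR-bla cells that had been incubated with test compounds for 16 h at 37C and 5% CO2.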

[6] = qHTS assay to identify small molecule antagonists of the vitamin D receptor (VDR) signaling pathway - cell viability counter screen (AID 743225; active means well fitted curve in the direction sought with a large enough effect in the repeat runs; an effect the other way counts as inactive or inconclusive; further: nearly all actives have a fitted effect of over 50% in size)
Outline: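 Read-out: CellTiter-Glo luminescence measured 30 min after reagent addition at room temperature. Cells were VDR-bla HEK 293T exposed 16 h at 37C, 5% CO2, to compound with 3 nM final calcitriol agonist.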

[7] = qHTS assay to identify small molecule agonists of the NFkB signaling pathway (AID 1159509; active means well fitted curve in the direction sought with a large enough effect in the signal ratio in the repeat runs, not every such curve was filed as active; the % refers to the signal ratio; further: series mostly up to about 61 µM)
Outline: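 ME-180 NFkB-bla, 2,000 cells/well, overnight plating; cpd pinned in DMSO, 5 h 37 C; B/G FRET substrate 1.5 h RT; ex 405, em 460/530 nm.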

[8] = qHTS assay to identify small molecule agonists of the NFkB signaling pathway - cell viability counter screen (AID 1159515); further: series mostly up to about 61 µM; nearly all actives have a fitted effect of over 55% in size
Outline: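 5 hr compound treatment of NFkB-bla ME-180 cells (2,000/well, seeded overnight beforehand), followed by reporter substrate for 1.5 hr. CellTiter-Glo added afterward; luminescence after 30 min RT.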

[9] = qHTS assay to identify small molecule agonists of the endoplasmic reticulum stress response signaling pathway (AID 1159516; active means well fitted activation curve with a large enough effect in the signal ratio in the repeat runs, not every such curve was filed as active; the % refers to the signal ratio)
Outline: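 Reporter HeLa cells (ESRE-beta-lactamase) underwent 5 hr compound incubation at 37 C and 5% CO2 in quantitative HTS format. Detection followed 2 hr of FRET substrate loading at room temperature.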

[10] = qHTS assay to identify small molecule agonists of the endoplasmic reticulum stress response signaling pathway - cell viability counter screen (AID 1159517)
Outline: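 HeLa cells carrying an ESRE-driven beta-lactamase reporter receive compound for 5 hr at 37 C. Cell viability is then gauged with CellTiter-Glo by luminescence, 30 min at room temperature.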

[11] = molecular target: Nuclear receptor ROR-gamma (Homo sapiens) (UniProt P51449); assay: qHTS assay to identify small molecule antagonists of the retinoid-related orphan receptor gamma (ROR-gamma) signaling pathway (AID 1159521; active means well fitted curve in the direction sought with a large enough effect in the repeat runs; an effect the other way counts as inactive or inconclusive)
Outline: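 CHO Tet-on RORγ, RORE-luc reporter. Cpd 2 h pre-incubation, then dox hyclate 1 uM final, 16 h, 37 C/5% CO2. ONE-Glo luminescence; decrease = antagonist.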

[12] = qHTS assay to identify small molecule agonists of the AP-1 signaling pathway - cell viability counter screen (AID 1159525); further: nearly all actives have a fitted effect of over 55% in size
Outline: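 Luminescent ATP readout (Cell Titer Glo, 30 min RT), normalised to DMSO and tetra n-octyl ammonium bromide controls. Cells were ME-180 AP-1-bla in 0.5% dialyzed FBS Opti-MEM, with a 5 h, 37 °C compound exposure.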

[13] = qHTS assay to identify small molecule agonists of the AP-1 signaling pathway (AID 1159526)
[14] = molecular target: Retinoic acid receptor RXR-alpha (Homo sapiens) (UniProt P19793); assay: qHTS assay to identify small molecule agonists of the RXR signaling pathway (AID 1159527); further: nearly all actives have a fitted effect of over 35% in size
Outline: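 Read-out: beta-lactamase FRET ratio (405 nm excitation, 460 and 530 nm emission) after 2 hr substrate loading at room temperature. Cells were RXR-alpha-UAS-bla HEK 293T treated with compounds for 16 hr in 2% charcoal-stripped FBS medium.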

[15] = molecular target: Peroxisome proliferator-activated receptor delta (Homo sapiens) (UniProt Q03181); assay: qHTS assay to identify small molecule agonists of the peroxisome proliferator-activated receptor delta (PPARd) signaling pathway (AID 743212)
Outline: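 HEK293H PPARd-bla cells; 5 h preincubation 37 C/5% CO2; compound (DMSO) 37 C; LiveBLAzer B/G FRET substrate 2 h RT; fluorescence intensity.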

[16] = molecular target: Peroxisome proliferator-activated receptor delta (Homo sapiens) (UniProt Q03181); assay: qHTS assay to identify small molecule antagonists of the peroxisome proliferator-activated receptor delta (PPARd) signaling pathway (AID 743215; active means well fitted inhibition curve with a large enough effect in the signal ratio in the repeat runs, not every such curve was filed as active; the % refers to the signal ratio;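 further: cells stimulated with agonist L165041 at 300 nM final during compound exposure; series mostly up to about 62 µM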)
Outline: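 With L165041 present at 300 nM final, compounds were incubated 17 h at 37 C on PPARd UAS-bla HEK293H cells. A FRET-based beta-lactamase substrate was then applied for 2 h at room temperature and fluorescence intensity recorded.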

[17] = molecular target: Vitamin D3 receptor (Homo sapiens) (UniProt P11473); assay: qHTS assay to identify small molecule antagonists of the vitamin D receptor (VDR) signaling pathway (AID 743223; active means well fitted inhibition curve with a large enough effect in the signal ratio in the repeat runs, not every such curve was filed as active; the % refers to the signal ratio)
Outline: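 Antagonist mode uses 1alpha,25-dihydroxyvitamin D3 at 3 nM final as stimulus. VDR-bla cells receive compounds in DMSO, incubate 16 h at 37C, then a beta-lactamase FRET substrate for 2 h at room temperature before fluorescence measurement.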

[18] = molecular target: Bile acid receptor (Homo sapiens) (UniProt Q96RI1); assay: qHTS assay to identify small molecule antagonists of the farnesoid-X-receptor (FXR) signaling pathway (AID 743217; active means well fitted inhibition curve with a large enough effect in the signal ratio in the repeat runs, not every such curve was filed as active; the % refers to the signal ratio)
Outline: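 In this cell-based antagonist screen, inhibition of CDCA-driven (50 uM final) UAS-beta-lactamase expression in HEK 293T cells was measured by FRET fluorescence following 16 h compound exposure at 37 °C.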

[19] = molecular target: Bile acid receptor (Homo sapiens) (UniProt Q96RI1); assay: qHTS assay to identify small molecule agonists of the farnesoid-X-receptor (FXR) signaling pathway (AID 743220; active means well fitted activation curve with a large enough effect in the signal ratio in the repeat runs, not every such curve was filed as active; the % refers to the signal ratio)
Outline: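 Beta-lactamase reporter under UAS control in GeneBLAzer FXR HEK 293T cells (5000/well) measured with LiveBLAzer FRET substrate after 2 h at room temperature. Compound exposure lasted 16 h at 37C.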

[20] = qHTS assay to identify small molecule antagonists of the retinoid-related orphan receptor gamma (ROR-gamma) signaling pathway - cell viability counter screen (AID 1159520; active means well fitted curve in the direction sought with a large enough effect in the repeat runs; an effect the other way counts as inactive or inconclusive; further: nearly all actives have a fitted effect of over 50% in size)
Outline: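 Cytotoxicity was read from cellular ATP (CellTiter-Glo luminescence) after 16 hr at 37 C with 1 uM doxycycline induction. The inducer was added 2 hr after compound transfer to Tet-on ROR gamma CHO cells.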

Measured: Potency

Sequence of Peroxisome proliferator-activated receptor delta (Homo sapiens) (Q03181 whole entry, looked up): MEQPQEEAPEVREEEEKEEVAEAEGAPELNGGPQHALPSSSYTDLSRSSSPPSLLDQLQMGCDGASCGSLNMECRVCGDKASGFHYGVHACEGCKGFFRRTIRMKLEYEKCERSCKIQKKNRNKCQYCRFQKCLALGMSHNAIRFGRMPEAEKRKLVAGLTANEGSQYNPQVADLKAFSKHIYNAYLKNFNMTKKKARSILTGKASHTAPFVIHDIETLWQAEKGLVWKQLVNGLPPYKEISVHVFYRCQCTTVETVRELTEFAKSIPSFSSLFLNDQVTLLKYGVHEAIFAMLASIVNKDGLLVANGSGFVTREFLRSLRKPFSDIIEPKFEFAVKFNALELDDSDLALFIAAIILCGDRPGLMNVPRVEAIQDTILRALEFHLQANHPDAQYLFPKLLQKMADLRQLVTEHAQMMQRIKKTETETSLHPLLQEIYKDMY
Sequence of Bile acid receptor (Homo sapiens) (Q96RI1 whole entry, looked up): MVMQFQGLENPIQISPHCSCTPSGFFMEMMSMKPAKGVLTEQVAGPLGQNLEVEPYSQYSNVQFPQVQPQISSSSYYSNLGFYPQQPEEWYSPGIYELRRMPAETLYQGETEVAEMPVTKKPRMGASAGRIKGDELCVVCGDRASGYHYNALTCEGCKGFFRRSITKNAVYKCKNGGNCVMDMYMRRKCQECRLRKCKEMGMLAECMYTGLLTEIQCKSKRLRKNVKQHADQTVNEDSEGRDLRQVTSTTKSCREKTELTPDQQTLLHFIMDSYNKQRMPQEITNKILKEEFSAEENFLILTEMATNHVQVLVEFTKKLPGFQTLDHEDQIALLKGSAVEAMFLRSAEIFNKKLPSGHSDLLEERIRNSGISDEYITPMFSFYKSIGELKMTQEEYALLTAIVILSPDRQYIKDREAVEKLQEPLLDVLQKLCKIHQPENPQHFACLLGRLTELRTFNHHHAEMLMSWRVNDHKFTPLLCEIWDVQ
Sequence of Retinoic acid receptor RXR-alpha (Homo sapiens) (P19793 whole entry, looked up): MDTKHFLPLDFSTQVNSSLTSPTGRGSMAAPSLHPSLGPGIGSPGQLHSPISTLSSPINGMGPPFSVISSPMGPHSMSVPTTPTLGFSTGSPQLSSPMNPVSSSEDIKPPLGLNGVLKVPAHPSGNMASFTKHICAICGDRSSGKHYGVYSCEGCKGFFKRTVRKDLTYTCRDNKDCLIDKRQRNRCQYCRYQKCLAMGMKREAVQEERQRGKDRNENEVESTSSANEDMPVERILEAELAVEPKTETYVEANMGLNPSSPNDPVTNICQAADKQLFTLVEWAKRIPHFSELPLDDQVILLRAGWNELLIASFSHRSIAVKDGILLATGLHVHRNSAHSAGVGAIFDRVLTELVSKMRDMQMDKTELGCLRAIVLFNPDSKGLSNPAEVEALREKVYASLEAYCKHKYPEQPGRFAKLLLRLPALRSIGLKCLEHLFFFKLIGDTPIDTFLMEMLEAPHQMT
Sequence of Vitamin D3 receptor (Homo sapiens) (P11473 whole entry, looked up): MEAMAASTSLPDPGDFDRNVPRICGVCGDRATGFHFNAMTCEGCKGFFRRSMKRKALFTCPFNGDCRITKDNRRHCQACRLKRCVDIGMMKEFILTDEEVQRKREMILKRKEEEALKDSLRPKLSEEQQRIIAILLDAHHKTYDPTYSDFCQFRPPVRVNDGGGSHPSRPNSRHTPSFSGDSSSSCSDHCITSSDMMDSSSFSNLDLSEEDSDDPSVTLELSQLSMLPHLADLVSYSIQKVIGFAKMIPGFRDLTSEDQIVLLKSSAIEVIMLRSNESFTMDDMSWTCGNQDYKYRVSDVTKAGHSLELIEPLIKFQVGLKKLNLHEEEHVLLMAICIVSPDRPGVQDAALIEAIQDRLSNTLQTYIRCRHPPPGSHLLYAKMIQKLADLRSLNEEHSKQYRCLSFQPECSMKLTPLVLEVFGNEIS

CC(=O)OCCOC(C)=O
not listed: [15] | [16] | [17] | [18] | [19] | [20]
inactive: all other assays above

Nc1nc(N)nc(-c2ccccc2)n1
not listed: [4] | [17] | [18] | [19] | [20]
inactive: all other assays above

O=C(O)/C=C/C(=O)O
not listed: [17] | [18] | [19] | [20]
inactive: all other assays above

CCCCCCC=O
not listed: [18] | [19] | [20]
inactive: all other assays above

C=C(C)[C@H]1CC=C(C)C(=O)C1
not listed: [15] | [16] | [17] | [18] | [19] | [20]
inactive: all other assays above

CCOCCOCCOCCO
not listed: [15] | [16] | [17] | [20]
inactive: all other assays above

C=C(C)C(=O)OCC(C)C
not listed: [9] | [17]
inactive: all other assays above

O=S(=O)(O)c1ccc(N=Nc2c(O)ccc3cc(S(=O)(=O)O)ccc23)cc1
not listed: [17]
inactive: all other assays above

O=[N+]([O-])c1ccc2nc[nH]c2c1
not listed: [4] | [9] | [17]
inactive: all other assays above

CCCCCCCCCCO
not listed: [15] | [16] | [17] | [20]
inactive: all other assays above

C=C(C)CNCC
not listed: [17] | [18] | [19] | [20]
inactive: all other assays above

CC(C)(C)c1cc(Cc2cc(C(C)(C)C)c(O)c(C(C)(C)C)c2)cc(C(C)(C)C)c1O
not listed: [9] | [17]
inactive: all other assays above

CSc1ccc(Cl)cc1
inactive: all assays above

CC(=O)Oc1ccc(C)cc1
not listed: [4] | [17] | [18] | [19]
inactive: all other assays above

O=C1C(c2[nH]c3ccccc3c2O)=Nc2ccccc21
not listed: [4] | [9] | [17]
inactive: all other assays above

C[C@]12CCC(=O)C=C1CC[C@@H]1[C@@H]2[C@@H](O)C[C@@]2(C)[C@H]1CC[C@]2(O)C(=O)CO
not listed: [18] | [19]
inactive: all other assays above

Clc1ccccn1
not listed: [17] | [20]
inactive: all other assays above
